Where “and” joins values, the source holds several entries; their conditions need not be identical. Identical values can stand only once. In all, about 5,500 compounds went through this assay and about 2,000 (36%) were called active. Inconclusive results (about 18%) are left out. Rule as the data show it: active = normalized growth mostly below about 0.91 (no sharp cut-off); inconclusive = no clear call, values can overlap the other calls; inactive = mostly above about 0.92. This is one part of the list.
Assay: chemical genetic growth profiling, strain panel (AID 1159580);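 also: tested at 20 µM; growth read once vehicle control cultures reached saturation at 30 °C; 1 = growth at the plate median or of vehicle wells; lower values mean less growth of the strain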
Settings: S. cerevisiae deletion strains, growth OD

Measured: normalized growth

CN(C)CCOC(=O)C(c1ccccc1)C1(O)CCCC1 (stereo not drawn)
inactive: locus YAL013W, strain DEP1, active compounds read low 1.01 | locus YAL021C, strain ccr4, active compounds read low 0.987 | locus YAL026C, strain drs2, active compounds read low 1.03 | locus YAL030W, strain snc1, active compounds read low 0.99 | locus YBL061C, strain skt5, active compounds read low 0.995 | locus YBR009C, strain hhf1, active compounds read low 1 | locus YBR021W, strain FUR4, active compounds read low 0.991 | locus YBR023C, strain chs3, active compounds read low 1 | locus YBR171W, strain sec66, active compounds read low 0.97 | locus YBR229C, strain ROT2, active compounds read low 0.998 | locus YBR231C, strain swc5, active compounds read low 0.972 | locus YBR279W, strain paf1, active compounds read low 0.992 | locus YCL011C, strain gbp2, active compounds read low 1.01 | locus YCL016C, strain dcc1, active compounds read low 1.03 | locus YCL029C, strain bik1, active compounds read low 1.02 | locus YCL061C, strain MRC1, active compounds read low 0.993 | locus YCL069W, strain vba3, active compounds read low 0.991 | locus YCR088W, strain abp1, active compounds read low 0.981 | locus YDL005C, strain med2, active compounds read low 0.991 | locus YDL035C, strain GPR1, active compounds read low 1.01 | locus YDL040C, strain nat1, active compounds read low 0.974 | locus YDL074C, strain BRE1, active compounds read low 1.02 | locus YDL101C, strain DUN1, active compounds read low 0.998 | locus YDL185W, strain tfp1, active compounds read low 1.01 | locus YDL192W, strain arf1, active compounds read low 1.02 | locus YDR001C, strain nth1, active compounds read low 0.963 | locus YDR069C, strain doa4, active compounds read low 0.99 | locus YDR101C, strain arx1, active compounds read low 1 | locus YDR137W, strain rgp1, active compounds read low 1.04 | locus YDR150W, strain NUM1, active compounds read low 0.998 | locus YDR159W, strain sac3, active compounds read low 1.01 | locus YDR162C, strain NBP2, active compounds read low 1.01 | locus YDR195W, strain ref2 0.925 | locus YDR297W, strain sur2, active compounds read low 0.981 | locus YDR318W, strain mcm21, active compounds read low 1.01 | locus YDR334W, strain swr1, active compounds read low 0.984 | locus YDR335W, strain msn5, active compounds read low 0.985 | locus YDR388W, active compounds read low 1.01 | locus YDR392W, strain spt3, active compounds read low 1.08 | locus YDR502C, strain sam2, active compounds read low 1.02 | locus YEL003W, strain gim4, active compounds read low 0.978 | locus YEL037C, strain rad23, active compounds read low 0.984 | locus YEL061C, strain CIN8 (second series), active compounds read low 0.984 | locus YEL061C, strain CIN8, active compounds read low 1 | locus YER015W, strain faa2, active compounds read low 0.999 | locus YER016W, strain bim1, active compounds read low 1.01 | locus YER110C, active compounds read low 1.02 | locus YER111C, strain swi4, active compounds read low 0.971 | locus YER155C, strain BEM2 (second series), active compounds read low 1 | locus YER155C, strain BEM2, active compounds read low 0.996 | locus YER167W, strain BCK2, active compounds read low 1 | locus YFR010W, strain ubp6, active compounds read low 0.962 | locus YGL078C, strain dbp3, active compounds read low 1.01 | locus YGL086W, strain mad1, active compounds read low 1.02 | locus YGL167C, strain pmr1, active compounds read low 0.974 | locus YGL173C, strain kem1, active compounds read low 0.989 | locus YGL227W, strain vid30, active compounds read low 0.988 | locus YGL240W, strain doc1, active compounds read low 0.963 | locus YGL248W, strain PDE1, active compounds read low 1.01 | locus YGL253W, strain hxk2, active compounds read low 1 | locus YGR135W, strain pre9, active compounds read low 1.03 | locus YGR252W, strain gcn5, active compounds read low 0.964 | locus YHR013C, strain ard1, active compounds read low 1.02 | locus YHR027C, strain rpn1, active compounds read low 1.01 | locus YHR030C, strain SLT2, active compounds read low 1 and 0.988 | locus YHR079C, strain IRE1 (second series), active compounds read low 1.01 | locus YHR079C, strain IRE1, active compounds read low 1 | locus YHR094C, strain hxt1, active compounds read low 1.02 | locus YHR129C, strain ARP1, active compounds read low 1 | locus YHR142W, strain chs7, active compounds read low 0.985 | locus YHR200W, strain rpn10, active compounds read low 1.02 | locus YIL066C, strain RNR3, active compounds read low 1.01 | locus YIL073C, strain SPO22, active compounds read low 1.02 | locus YIL125W, strain kgd1, active compounds read low 1.01 | locus YIR030C, strain dcg1, active compounds read low 1.03 | locus YJL092W, strain hpr5, active compounds read low 0.981 | locus YJL095W, strain BCK1 (second series), active compounds read low 0.996 | locus YJL095W, strain BCK1, active compounds read low 1.02 and 0.991 | locus YJL115W, strain asf1, active compounds read low 0.97 | locus YJL129C, strain trk1, active compounds read low 0.96 | locus YJL134W, strain LCB3, active compounds read low 1 | locus YJL154C, strain vps35, active compounds read low 0.972 | locus YJL164C, strain tpk1, active compounds read low 1.01 | locus YJL166W, strain qcr8, active compounds read low 0.978 | locus YJL168C, strain set2, active compounds read low 1.01 | locus YJL187C, strain SWE1 (second series), active compounds read low 1.02 | locus YJR043C, strain POL32, active compounds read low 1.01 | locus YJR066W, strain TOR1, active compounds read low 0.995

— PubChem BioAssay AID1159580 (chemical genetic matrix, 2015)
